# ChEMBL document CHEMBL1961873, “Compounds: GSK PKIS; Assays: Nanosyn kinase panel” (2012)
# Experiments:
# [1] = target: 5'-AMP-activated protein kinase catalytic subunit alpha-2 (Homo sapiens) (UniProt P54646); conditions: at 1 µM
# [2] = target: T1, NUAK family SNF1-like kinase 1 (Homo sapiens) (UniProt O60285); conditions: at 1 µM
# T1 sequence (whole entry): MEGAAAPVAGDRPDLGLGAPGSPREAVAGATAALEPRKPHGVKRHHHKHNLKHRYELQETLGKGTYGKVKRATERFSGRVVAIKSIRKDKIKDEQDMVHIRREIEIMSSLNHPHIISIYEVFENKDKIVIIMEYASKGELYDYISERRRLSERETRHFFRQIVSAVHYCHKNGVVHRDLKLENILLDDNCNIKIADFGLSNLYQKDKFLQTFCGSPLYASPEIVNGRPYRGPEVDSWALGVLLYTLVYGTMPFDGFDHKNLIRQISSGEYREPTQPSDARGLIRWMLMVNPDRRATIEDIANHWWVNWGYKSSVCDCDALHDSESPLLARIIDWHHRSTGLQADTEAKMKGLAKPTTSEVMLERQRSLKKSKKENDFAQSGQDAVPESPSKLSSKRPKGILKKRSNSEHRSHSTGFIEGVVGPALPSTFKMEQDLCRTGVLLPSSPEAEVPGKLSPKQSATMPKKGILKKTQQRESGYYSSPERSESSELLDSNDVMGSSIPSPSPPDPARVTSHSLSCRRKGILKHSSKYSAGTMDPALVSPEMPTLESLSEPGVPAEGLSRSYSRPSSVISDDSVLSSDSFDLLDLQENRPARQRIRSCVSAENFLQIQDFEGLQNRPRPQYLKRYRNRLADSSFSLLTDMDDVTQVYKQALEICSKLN
# [3] = target: T2, Serine/threonine-protein kinase BRSK1 (Homo sapiens) (UniProt Q8TDC3); conditions: at 0.1 µM
# T2 sequence (whole entry): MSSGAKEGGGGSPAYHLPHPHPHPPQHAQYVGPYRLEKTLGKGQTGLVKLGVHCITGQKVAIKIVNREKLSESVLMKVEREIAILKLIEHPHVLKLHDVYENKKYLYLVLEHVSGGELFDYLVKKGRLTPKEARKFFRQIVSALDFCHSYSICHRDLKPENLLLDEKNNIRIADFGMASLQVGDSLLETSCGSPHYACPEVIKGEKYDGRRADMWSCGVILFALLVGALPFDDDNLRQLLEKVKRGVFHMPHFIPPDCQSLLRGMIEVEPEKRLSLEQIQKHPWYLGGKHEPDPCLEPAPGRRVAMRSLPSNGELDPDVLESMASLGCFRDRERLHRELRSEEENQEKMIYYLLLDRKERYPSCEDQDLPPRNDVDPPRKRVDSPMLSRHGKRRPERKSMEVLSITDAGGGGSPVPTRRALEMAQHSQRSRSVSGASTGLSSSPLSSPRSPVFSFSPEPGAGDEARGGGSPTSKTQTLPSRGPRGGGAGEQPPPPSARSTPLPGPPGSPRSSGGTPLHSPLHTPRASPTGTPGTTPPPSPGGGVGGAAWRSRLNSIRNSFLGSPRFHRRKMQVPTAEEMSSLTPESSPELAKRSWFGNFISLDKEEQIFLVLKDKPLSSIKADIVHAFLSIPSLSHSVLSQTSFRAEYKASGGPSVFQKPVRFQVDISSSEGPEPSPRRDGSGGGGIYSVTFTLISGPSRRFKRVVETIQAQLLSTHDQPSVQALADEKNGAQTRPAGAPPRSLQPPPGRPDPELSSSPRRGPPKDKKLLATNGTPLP
# [4] = target: T2, Serine/threonine-protein kinase BRSK1 (Homo sapiens); conditions: at 1 µM
# [5] = target: T3, Serine/threonine-protein kinase BRSK2 (Homo sapiens) (UniProt Q8IWQ3); conditions: at 0.1 µM
# T3 sequence (whole entry): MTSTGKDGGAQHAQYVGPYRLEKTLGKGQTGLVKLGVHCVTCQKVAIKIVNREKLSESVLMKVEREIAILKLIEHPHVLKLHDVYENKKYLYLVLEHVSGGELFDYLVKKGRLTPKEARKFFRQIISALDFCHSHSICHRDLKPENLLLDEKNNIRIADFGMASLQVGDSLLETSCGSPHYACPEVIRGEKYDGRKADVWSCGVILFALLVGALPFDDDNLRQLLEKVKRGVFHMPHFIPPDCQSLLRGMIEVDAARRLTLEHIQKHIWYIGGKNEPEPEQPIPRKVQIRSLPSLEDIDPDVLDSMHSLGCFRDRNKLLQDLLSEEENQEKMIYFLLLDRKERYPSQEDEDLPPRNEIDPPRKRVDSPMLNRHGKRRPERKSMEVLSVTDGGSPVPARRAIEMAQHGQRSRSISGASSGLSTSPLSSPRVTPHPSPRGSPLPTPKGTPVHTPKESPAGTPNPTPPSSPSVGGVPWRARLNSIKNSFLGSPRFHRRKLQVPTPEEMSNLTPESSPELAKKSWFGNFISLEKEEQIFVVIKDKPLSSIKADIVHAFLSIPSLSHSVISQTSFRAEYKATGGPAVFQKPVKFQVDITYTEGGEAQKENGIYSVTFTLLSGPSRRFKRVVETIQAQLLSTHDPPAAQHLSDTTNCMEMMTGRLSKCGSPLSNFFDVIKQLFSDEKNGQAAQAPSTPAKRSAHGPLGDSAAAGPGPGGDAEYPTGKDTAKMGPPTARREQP
# [6] = target: T3, Serine/threonine-protein kinase BRSK2 (Homo sapiens); conditions: at 1 µM
# [7] = target: Calcium/calmodulin-dependent protein kinase type 1D (Homo sapiens) (UniProt Q8IU85); conditions: at 0.1 µM
# [8] = target: Calcium/calmodulin-dependent protein kinase type 1D (Homo sapiens) (UniProt Q8IU85); conditions: at 1 µM
# [9] = target: Calcium/calmodulin-dependent protein kinase type II subunit alpha (Homo sapiens) (UniProt Q9UQM7); conditions: at 0.1 µM
# [10] = target: Calcium/calmodulin-dependent protein kinase type II subunit alpha (Homo sapiens) (UniProt Q9UQM7); conditions: at 1 µM
# [11] = target: Calcium/calmodulin-dependent protein kinase type II subunit delta (Homo sapiens) (UniProt Q13557); conditions: at 0.1 µM
# [12] = target: Calcium/calmodulin-dependent protein kinase type II subunit delta (Homo sapiens) (UniProt Q13557); conditions: at 1 µM
# [13] = target: T4, Calcium/calmodulin-dependent protein kinase type IV (Homo sapiens) (UniProt Q16566); conditions: at 0.1 µM
# T4 sequence (whole entry): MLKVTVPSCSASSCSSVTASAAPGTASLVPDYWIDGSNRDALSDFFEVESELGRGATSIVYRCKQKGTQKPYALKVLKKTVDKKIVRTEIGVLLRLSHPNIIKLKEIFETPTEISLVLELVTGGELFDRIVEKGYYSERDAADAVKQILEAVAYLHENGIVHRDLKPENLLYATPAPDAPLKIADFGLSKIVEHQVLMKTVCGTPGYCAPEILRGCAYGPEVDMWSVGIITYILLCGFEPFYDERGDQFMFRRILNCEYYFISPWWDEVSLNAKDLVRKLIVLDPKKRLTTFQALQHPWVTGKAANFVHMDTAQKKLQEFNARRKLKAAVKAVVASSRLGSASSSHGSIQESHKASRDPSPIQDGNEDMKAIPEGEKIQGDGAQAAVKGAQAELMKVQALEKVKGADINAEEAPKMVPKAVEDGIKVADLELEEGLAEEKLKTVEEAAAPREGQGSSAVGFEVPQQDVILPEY
# [14] = target: T4, Calcium/calmodulin-dependent protein kinase type IV (Homo sapiens); conditions: at 1 µM
# [15] = target: T5, Serine/threonine-protein kinase Chk1 (Homo sapiens) (UniProt O14757); conditions: at 0.1 µM
# T5 sequence (whole entry): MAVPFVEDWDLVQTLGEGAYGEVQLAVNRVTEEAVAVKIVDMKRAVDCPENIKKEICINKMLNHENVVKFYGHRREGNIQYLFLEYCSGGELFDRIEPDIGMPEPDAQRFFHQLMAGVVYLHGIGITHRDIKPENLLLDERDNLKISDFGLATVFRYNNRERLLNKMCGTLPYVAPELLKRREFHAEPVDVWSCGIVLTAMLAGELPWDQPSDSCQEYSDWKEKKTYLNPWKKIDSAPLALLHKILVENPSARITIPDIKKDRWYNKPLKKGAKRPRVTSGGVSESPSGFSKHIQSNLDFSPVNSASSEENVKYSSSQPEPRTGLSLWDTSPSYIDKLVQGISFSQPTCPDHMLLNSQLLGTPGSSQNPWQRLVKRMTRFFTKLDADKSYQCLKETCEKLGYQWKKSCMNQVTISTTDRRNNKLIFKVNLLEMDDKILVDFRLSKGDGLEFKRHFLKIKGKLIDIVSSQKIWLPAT
# [16] = target: T5, Serine/threonine-protein kinase Chk1 (Homo sapiens); conditions: at 1 µM
# [17] = target: Serine/threonine-protein kinase Chk2 (Homo sapiens) (UniProt O96017); conditions: at 0.1 µM
# [18] = target: Serine/threonine-protein kinase Chk2 (Homo sapiens) (UniProt O96017); conditions: at 1 µM
# [19] = target: Death-associated protein kinase 1 (Homo sapiens) (UniProt P53355); conditions: at 0.1 µM;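 also: reported figure is the mean inhibition of DAPK1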
# [20] = target: T1, NUAK family SNF1-like kinase 1 (Homo sapiens); conditions: at 0.1 µM
# Sequence of Death-associated protein kinase 1 (Homo sapiens) (P53355 whole entry, looked up): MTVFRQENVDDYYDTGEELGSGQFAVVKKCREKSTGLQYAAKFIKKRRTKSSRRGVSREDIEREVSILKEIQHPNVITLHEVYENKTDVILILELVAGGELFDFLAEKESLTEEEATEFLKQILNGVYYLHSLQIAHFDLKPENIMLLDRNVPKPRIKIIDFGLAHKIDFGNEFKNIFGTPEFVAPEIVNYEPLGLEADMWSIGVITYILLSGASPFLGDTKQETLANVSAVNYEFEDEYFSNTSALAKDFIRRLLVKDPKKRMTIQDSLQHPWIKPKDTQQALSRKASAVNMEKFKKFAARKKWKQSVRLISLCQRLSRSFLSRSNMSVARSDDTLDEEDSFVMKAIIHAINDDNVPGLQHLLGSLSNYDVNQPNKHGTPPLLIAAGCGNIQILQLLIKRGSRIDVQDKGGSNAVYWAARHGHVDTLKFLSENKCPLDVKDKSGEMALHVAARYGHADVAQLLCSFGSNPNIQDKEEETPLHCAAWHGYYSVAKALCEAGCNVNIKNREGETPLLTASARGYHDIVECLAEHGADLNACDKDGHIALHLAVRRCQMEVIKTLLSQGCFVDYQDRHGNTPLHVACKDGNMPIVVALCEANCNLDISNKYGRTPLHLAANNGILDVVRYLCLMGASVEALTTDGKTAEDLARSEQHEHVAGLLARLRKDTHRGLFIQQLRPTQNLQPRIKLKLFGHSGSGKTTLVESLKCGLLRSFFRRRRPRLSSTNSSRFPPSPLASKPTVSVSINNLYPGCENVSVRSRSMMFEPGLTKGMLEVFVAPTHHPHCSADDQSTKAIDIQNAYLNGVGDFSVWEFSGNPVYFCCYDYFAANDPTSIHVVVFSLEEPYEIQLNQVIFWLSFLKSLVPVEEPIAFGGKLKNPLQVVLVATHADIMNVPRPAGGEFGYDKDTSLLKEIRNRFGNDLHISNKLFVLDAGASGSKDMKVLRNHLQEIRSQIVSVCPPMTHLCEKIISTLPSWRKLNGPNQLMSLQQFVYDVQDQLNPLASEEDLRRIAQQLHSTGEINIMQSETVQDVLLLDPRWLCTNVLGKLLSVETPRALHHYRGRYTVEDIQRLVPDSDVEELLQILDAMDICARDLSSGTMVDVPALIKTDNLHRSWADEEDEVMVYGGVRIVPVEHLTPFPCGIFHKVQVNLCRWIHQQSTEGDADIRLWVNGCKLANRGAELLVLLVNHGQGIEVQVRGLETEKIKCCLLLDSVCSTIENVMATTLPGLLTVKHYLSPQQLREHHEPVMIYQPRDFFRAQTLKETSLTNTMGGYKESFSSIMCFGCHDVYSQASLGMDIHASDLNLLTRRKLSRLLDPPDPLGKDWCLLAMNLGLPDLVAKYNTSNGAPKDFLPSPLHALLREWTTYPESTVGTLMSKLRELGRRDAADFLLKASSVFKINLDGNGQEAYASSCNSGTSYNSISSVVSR
# Sequence of Calcium/calmodulin-dependent protein kinase type 1D (Homo sapiens) (Q8IU85 whole entry, looked up): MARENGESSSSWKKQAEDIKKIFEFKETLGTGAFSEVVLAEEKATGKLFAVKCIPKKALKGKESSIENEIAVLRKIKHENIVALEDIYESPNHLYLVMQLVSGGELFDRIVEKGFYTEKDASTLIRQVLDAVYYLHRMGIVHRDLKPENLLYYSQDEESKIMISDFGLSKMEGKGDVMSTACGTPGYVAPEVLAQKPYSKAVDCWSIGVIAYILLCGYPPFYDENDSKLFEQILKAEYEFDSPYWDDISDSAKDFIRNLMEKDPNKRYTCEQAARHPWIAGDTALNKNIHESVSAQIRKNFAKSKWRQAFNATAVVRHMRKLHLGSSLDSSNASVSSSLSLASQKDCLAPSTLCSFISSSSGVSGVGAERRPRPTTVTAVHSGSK
# Sequence of Calcium/calmodulin-dependent protein kinase type II subunit delta (Homo sapiens) (Q13557 whole entry): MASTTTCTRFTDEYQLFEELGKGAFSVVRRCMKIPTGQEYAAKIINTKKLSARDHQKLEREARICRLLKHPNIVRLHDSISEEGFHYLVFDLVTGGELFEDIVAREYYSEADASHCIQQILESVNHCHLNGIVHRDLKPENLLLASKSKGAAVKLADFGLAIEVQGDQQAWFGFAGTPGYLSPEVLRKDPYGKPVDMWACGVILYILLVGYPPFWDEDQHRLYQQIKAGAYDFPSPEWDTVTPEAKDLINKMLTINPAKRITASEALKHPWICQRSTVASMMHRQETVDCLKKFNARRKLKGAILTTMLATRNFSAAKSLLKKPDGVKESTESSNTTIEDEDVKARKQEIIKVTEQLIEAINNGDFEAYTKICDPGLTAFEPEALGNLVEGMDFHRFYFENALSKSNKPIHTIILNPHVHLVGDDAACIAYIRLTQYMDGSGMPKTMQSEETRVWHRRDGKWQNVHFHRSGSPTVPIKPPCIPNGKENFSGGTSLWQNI
# Sequence of Serine/threonine-protein kinase Chk2 (Homo sapiens) (O96017 whole entry): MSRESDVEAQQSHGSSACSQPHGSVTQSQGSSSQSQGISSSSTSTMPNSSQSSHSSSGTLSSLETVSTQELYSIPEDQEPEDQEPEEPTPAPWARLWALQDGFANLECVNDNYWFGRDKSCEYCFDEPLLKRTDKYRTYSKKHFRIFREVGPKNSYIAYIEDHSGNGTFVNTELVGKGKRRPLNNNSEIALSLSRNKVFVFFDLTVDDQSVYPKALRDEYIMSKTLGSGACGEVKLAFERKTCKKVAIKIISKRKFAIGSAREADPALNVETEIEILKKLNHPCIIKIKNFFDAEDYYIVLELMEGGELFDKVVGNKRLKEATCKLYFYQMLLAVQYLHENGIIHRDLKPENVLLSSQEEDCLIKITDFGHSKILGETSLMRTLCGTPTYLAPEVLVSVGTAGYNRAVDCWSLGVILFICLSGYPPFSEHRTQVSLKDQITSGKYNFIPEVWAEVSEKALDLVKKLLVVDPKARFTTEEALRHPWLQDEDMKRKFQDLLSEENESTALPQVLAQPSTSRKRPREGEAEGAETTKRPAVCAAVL
# Sequence of Calcium/calmodulin-dependent protein kinase type II subunit alpha (Homo sapiens) (Q9UQM7 whole entry): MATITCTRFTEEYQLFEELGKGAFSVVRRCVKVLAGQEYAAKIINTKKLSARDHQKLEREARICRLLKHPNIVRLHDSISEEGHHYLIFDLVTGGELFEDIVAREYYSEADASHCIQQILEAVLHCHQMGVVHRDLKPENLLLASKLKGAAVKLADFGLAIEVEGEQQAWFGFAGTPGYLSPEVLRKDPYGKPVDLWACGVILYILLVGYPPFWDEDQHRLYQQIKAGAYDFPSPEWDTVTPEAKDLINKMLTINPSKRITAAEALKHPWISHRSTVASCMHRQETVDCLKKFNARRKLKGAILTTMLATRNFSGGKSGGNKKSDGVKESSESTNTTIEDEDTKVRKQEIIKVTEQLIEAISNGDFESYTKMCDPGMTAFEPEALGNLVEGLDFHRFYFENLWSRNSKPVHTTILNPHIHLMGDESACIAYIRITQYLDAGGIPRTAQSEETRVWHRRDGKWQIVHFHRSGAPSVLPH
# Sequence of 5'-AMP-activated protein kinase catalytic subunit alpha-2 (Homo sapiens) (P54646 whole entry, looked up): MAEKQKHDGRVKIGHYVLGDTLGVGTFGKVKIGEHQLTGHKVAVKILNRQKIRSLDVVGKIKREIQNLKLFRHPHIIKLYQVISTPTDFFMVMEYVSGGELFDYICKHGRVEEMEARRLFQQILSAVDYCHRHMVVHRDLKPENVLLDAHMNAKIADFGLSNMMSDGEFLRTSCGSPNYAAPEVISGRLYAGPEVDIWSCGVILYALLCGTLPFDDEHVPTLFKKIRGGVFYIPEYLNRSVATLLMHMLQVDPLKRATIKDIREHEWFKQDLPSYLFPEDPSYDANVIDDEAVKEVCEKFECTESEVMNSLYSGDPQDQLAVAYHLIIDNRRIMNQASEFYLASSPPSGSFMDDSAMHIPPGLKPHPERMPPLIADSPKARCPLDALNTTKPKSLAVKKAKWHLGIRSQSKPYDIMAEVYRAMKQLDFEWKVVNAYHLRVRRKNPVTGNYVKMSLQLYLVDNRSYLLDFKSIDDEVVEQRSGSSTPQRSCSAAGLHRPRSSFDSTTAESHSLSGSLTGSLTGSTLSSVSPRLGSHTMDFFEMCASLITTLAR
Compound,inhibition [1],inhibition [2],inhibition [3],inhibition [4],inhibition [5],inhibition [6],inhibition [7],inhibition [8],inhibition [9],inhibition [10],inhibition [11],inhibition [12],inhibition [13],inhibition [14],inhibition [15],inhibition [16],inhibition [17],inhibition [18],inhibition [19],inhibition [20]
CNC(=O)c1cncc(/C=C/c2c(Cl)cccc2Cl)c1,1.77%,7.27%,4.16%,7.3%,1.54%,9.33%,-0.35%,2.1%,3%,4.95%,3.11%,8.55%,0.01%,3.19%,0.16%,4.57%,2.6%,9.62%,2.23%,
COc1ccc(-c2ccncc2)cc1C(N)=O,4.51%,5.44%,3.31%,4.66%,4.68%,8.59%,-0.75%,1.22%,1.71%,3.32%,3.92%,8.26%,-1.04%,0.03%,8.46%,10.1%,8.96%,12.5%,14%,1.88%
Nc1ncnc2occ(-c3ccc(NC(=O)Nc4cccc(C(F)(F)F)c4)cc3)c12,5.34%,8.04%,0.85%,10.2%,5.5%,9.75%,0.29%,7.97%,2.71%,1.03%,3.02%,2.75%,-0.91%,4.17%,6.67%,5.24%,3.95%,6.09%,8.33%,1.07%
O=C1Nc2ccc(C(=O)c3ccco3)cc2C1=Cc1cc(Cl)c(O)c(Cl)c1,10.8%,10.8%,1.94%,8.43%,3.02%,13.1%,-0.26%,0.48%,3.4%,8%,3.46%,11.4%,0.35%,0.09%,1.54%,5.95%,2.67%,12.5%,-0.53%,2.94%
Cc1ccc(C(=O)NC2CCCCC2)cc1-c1ccc(C(=O)NCC2CC2)cc1,1.51%,2.62%,2.63%,0.64%,1.87%,-1.13%,3.13%,2.73%,4.8%,4.57%,4.88%,2.35%,3.22%,3.67%,6.06%,5.14%,1.33%,1.29%,3.76%,2.83%
CCn1c(-c2nonc2N)nc2c(C#CC(C)(C)O)nc(CN3CCCC3)cc21,6.62%,2.69%,0.47%,2.17%,1.38%,3.23%,1.23%,2.08%,-0.97%,0.03%,-0.33%,1.82%,-3.55%,1.55%,,-2.45%,-1.49%,0.49%,0.05%,-8.68%
Cc1ccc(NC(=O)c2ccnc(N3CCCC3)c2)cc1-c1ccc(C(=O)NCC2CC2)cc1,8.93%,,3.85%,3.6%,2.81%,4.83%,0.91%,2.39%,4.45%,5.72%,4.6%,7.16%,-0.3%,2.35%,3.53%,7.14%,3.26%,4.85%,2.4%,5.1%
